Measurements: PubChem BioAssay (NCI)
The panel holds about 79,000 compounds, 15% with a hit somewhere; the sample as a whole holds those more often. Activity calls are given as the source filed them. Cut-off read from the data, not from the text of the source: active = growth inhibition above about 70%; inactive = the rest.

Assays:
[1] = NCI Yeast Anticancer Drug Screen. Data for the rad52 strain (AID 147);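 note: 0% = growth of vehicle-treated control cultures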; conditions: S. cerevisiae rad52 mutant growth inhibition, hits give high values
Procedure, shortened: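 Yeast strain carrying a DNA damage repair alteration was exposed to test compounds. Growth inhibition was measured relative to vehicle-treated controls.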

[2] = NCI Yeast Anticancer Drug Screen. Data for the wt1 strain (AID 149);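 note: 0% = growth of vehicle-treated wt1 cultures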; conditions: S. cerevisiae wt1 strain (SPY 50644) growth inhibition, hits give high values
Procedure, shortened: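 Each compound is tested on wt1 yeast and the loss of growth versus vehicle gives the inhibition value.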

[3] = NCI Yeast Anticancer Drug Screen. Data for the rad50EPP+ strain (AID 151);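 note: 0% = growth of vehicle-treated control cultures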; conditions: S. cerevisiae rad50 mutant strain, hits give high values
Procedure, shortened: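 Yeast strain carrying rad50 alteration (rad50EPP+) exposed to compounds; growth inhibition measured relative to vehicle-treated controls.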

[4] = NCI Yeast Anticancer Drug Screen. Data for the mgt1 strain (AID 153); conditions: S. cerevisiae mgt1 mutant growth inhibition, hits give high values
Procedure, shortened: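 Yeast mgt1 strain (DNA repair/cell-cycle alteration panel) exposed to compounds; growth inhibition measured relative to vehicle-treated controls.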

[5] = NCI Yeast Anticancer Drug Screen. Data for the rad50 strain (AID 155);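 note: 0% = growth of vehicle-only cultures of the same strain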; conditions: S. cerevisiae rad50 strain growth inhibition, hits give high values
Procedure, shortened: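 Vehicle-treated cultures provide the reference for the growth inhibition reported for compound-exposed, repair-deficient yeast.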

[6] = NCI Yeast Anticancer Drug Screen. Data for the mec2-1 strain (AID 157); conditions: S. cerevisiae mec2-1 strain, hits give high values
Procedure, shortened: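 mec2-1 yeast strain, carrying an alteration in DNA damage repair or cell cycle control, was exposed to compounds; growth inhibition was measured relative to vehicle-treated controls.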

[7] = NCI Yeast Anticancer Drug Screen. Data for the rad14 strain (AID 159);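 note: 0% = growth of vehicle-treated control cultures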; conditions: S. cerevisiae rad14 strain growth inhibition, hits give high values
Procedure, shortened: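 Inhibition of growth is reported for a repair-deficient yeast mutant following compound treatment, calculated relative to cultures that received vehicle.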

[8] = NCI Yeast Anticancer Drug Screen. Data for the sgs1 mgt1 strain (AID 161);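 note: 0% = growth of cultures given vehicle only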; conditions: S. cerevisiae sgs1 mgt1 strain, hits give high values
Procedure, shortened: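 Growth of a repair-deficient yeast mutant was monitored after compound treatment and expressed as inhibition relative to vehicle-treated cultures.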

[9] = NCI Yeast Anticancer Drug Screen. Data for the CLN2oe strain (AID 163);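 note: 0% = growth of vehicle-only control cultures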; conditions: S. cerevisiae CLN2oe strain, hits give high values
Procedure, shortened: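 Yeast cells carrying a defined cell-cycle control alteration were exposed to test compounds. Growth inhibition was scored against vehicle-treated control cultures.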

[10] = NCI Yeast Anticancer Drug Screen. Data for the cln2 rad14 strain (AID 165);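 note: 0% = growth equal to vehicle treated cultures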; conditions: S. cerevisiae cln2 rad14 strain, hits give high values
Procedure, shortened: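 Yeast carrying cln2 and rad14 alterations (cell cycle control and DNA damage repair) were exposed to compounds. Growth inhibition was measured against vehicle-treated controls.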

[11] = NCI Yeast Anticancer Drug Screen. Data for the bub3 strain (AID 167); conditions: S. cerevisiae bub3 mutant strain, hits give high values
Procedure, shortened: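 Mutant yeast screening strain plus compound; vehicle-treated cultures serve as the 0% inhibition reference.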

[12] = NCI Yeast Anticancer Drug Screen. Data for the wt2 strain (AID 169); conditions: S. cerevisiae wt2 strain growth inhibition, hits give high values
Procedure, shortened: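 Yeast cells were exposed to test compounds, and growth inhibition was measured relative to vehicle-treated controls.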

[13] = NCI Yeast Anticancer Drug Screen. Data for the mlh1 strain (AID 171);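 note: 0% = growth of vehicle-treated control cultures of the same strain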; conditions: S. cerevisiae mlh1 strain growth inhibition, hits give high values
Procedure, shortened: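 Yeast carrying a defined genetic alteration in DNA damage repair or cell cycle control were exposed to test compounds. Growth inhibition was measured relative to vehicle-treated controls.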

[14] = NCI Yeast Anticancer Drug Screen. Data for the sgs1 strain (AID 173);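 note: 0% = growth of vehicle-only control cultures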; conditions: S. cerevisiae sgs1 mutant, hits give high values
Procedure, shortened: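 Yeast mutant strains carrying defined defects in DNA damage repair or cell cycle control were exposed to test compounds. Growth inhibition was scored against vehicle-treated controls.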

[15] = NCI Yeast Anticancer Drug Screen. Data for the mlh1 rad18 strain (AID 175); conditions: S. cerevisiae mlh1 rad18 strain growth inhibition, hits give high values
Procedure, shortened: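 Growth inhibition of the yeast strain was measured after compound exposure and expressed relative to vehicle-treated controls. The strain carries defined defects in DNA damage repair.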

[16] = NCI Yeast Anticancer Drug Screen. Data for the rad18 strain (AID 177); conditions: S. cerevisiae rad18 mutant growth inhibition, hits give high values
Procedure, shortened: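 Yeast carrying a defined DNA damage repair alteration were exposed to compounds. Growth inhibition was expressed relative to vehicle-treated controls.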

[17] = at 5.0 µM (retest, dose inferred, filed as 0.5)
[18] = at 50.0 µM (retest, dose inferred, filed as 5.0)

Measured: growth inhibition

N#CSCC1COc2ccccc2O1 (stereo unspecified)
inactive: [1]; at 1.2 µM -43% | [1]; at 3.7 µM -47% | [1]; at 11.0 µM -26% | [2]; at 1.2 µM -49% | [2]; at 3.7 µM -49% | [2]; at 11.0 µM -28% | [2]; at 33.0 µM 54% | [3]; at 1.2 µM -28% | [3]; at 3.7 µM -18% | [3]; at 11.0 µM -5% | [4]; at 1.2 µM -25% | [4]; at 3.7 µM -23% | [4]; at 11.0 µM -9% | [4]; at 33.0 µM 68% | [5]; at 1.2 µM -1% | [5]; at 3.7 µM 1% | [5]; [17] -5% | [5]; at 11.0 µM 8% | [6]; at 1.2 µM -21% | [6]; at 3.7 µM -33% | [6]; [17] -27% | [6]; at 11.0 µM -5% | [7]; at 1.2 µM -20% | [7]; at 3.7 µM -12% | [7]; at 11.0 µM -16% | [7]; at 33.0 µM 20% | [8]; [17] -25% | [8]; [18] 26% | [9]; at 1.2 µM -11% | [9]; at 3.7 µM -14% | [9]; at 11.0 µM -14% | [10]; [17] -6% | [11]; at 1.2 µM -33% | [11]; at 3.7 µM -11% | [11]; [17] 8% | [11]; at 11.0 µM -16% | [12]; at 1.2 µM -50% | [12]; at 3.7 µM -51% | [12]; at 11.0 µM -24% | [12]; at 33.0 µM 58% | [13]; at 1.2 µM -51% | [13]; at 3.7 µM -37% | [13]; at 11.0 µM -27% | [14]; at 1.2 µM -46% | [14]; at 3.7 µM -42% | [14]; at 11.0 µM -8% | [15]; [17] 5% | [16]; at 1.2 µM -21% | [16]; at 3.7 µM -22% | [16]; at 11.0 µM 17%
active: [1]; at 33.0 µM 72% | [1]; at 100.0 µM 98% | [2]; at 100.0 µM 97% | [3]; at 33.0 µM 83% | [3]; at 100.0 µM 97% | [4]; at 100.0 µM 97% | [5]; at 33.0 µM 86% | [5]; [18] 89% | [5]; at 50.0 µM 88.4% | [5]; at 100.0 µM 98% | [6]; at 33.0 µM 87% | [6]; [18] 91% | [6]; at 50.0 µM 90.8% | [6]; at 100.0 µM 97% | [7]; at 100.0 µM 98% | [8]; at 50.0 µM 90.6% | [9]; at 33.0 µM 70% | [9]; at 100.0 µM 98% | [10]; [18] 85% | [10]; at 50.0 µM 85.3% | [11]; at 33.0 µM 87% | [11]; [18] 94% | [11]; at 50.0 µM 90.9% | [11]; at 100.0 µM 98% | [12]; at 100.0 µM 96% | [13]; at 33.0 µM 77% | [13]; at 100.0 µM 97% | [14]; at 33.0 µM 73% | [14]; at 100.0 µM 97% | [15]; [18] 94% | [15]; at 50.0 µM 88.2% | [16]; at 33.0 µM 91% | [16]; at 100.0 µM 98%

O=C1CCC(Cc2ccccc2)CN1 (stereo unspecified)
active: [4]; at 100.0 µM 93% | [8]; [18] 80% | [8]; at 50.0 µM 81.5% | [12]; at 100.0 µM 92% | [13]; at 100.0 µM 90% | [14]; at 100.0 µM 93%
inactive: [1]; at 1.2 µM -1% | [1]; at 3.7 µM -1% | [1]; at 11.0 µM -2% | [1]; at 33.0 µM -3% | [1]; at 100.0 µM 0% | [2]; at 1.2 µM -3% | [2]; at 3.7 µM -2% | [2]; at 11.0 µM 1% | [2]; at 33.0 µM -2% | [2]; at 100.0 µM -1% | [3]; at 1.2 µM -1% | [3]; at 3.7 µM 0% | [3]; at 11.0 µM 12% | [3]; at 33.0 µM 25% | [3]; at 100.0 µM 42% | [4]; at 1.2 µM -1% | [4]; at 3.7 µM -5% | [4]; at 11.0 µM -1% | [4]; at 33.0 µM 68% | [5]; at 1.2 µM -1% | [5]; at 3.7 µM -2% | [5]; [17] 10% | [5]; at 11.0 µM -2% | [5]; at 33.0 µM -3% | [5]; [18] 7% | [5]; at 50.0 µM 7.1% | [5]; at 100.0 µM -1% | [6]; at 1.2 µM -1% | [6]; at 3.7 µM -1% | [6]; [17] -11% | [6]; at 11.0 µM 0% | [6]; at 33.0 µM -1% | [6]; [18] -3% | [6]; at 50.0 µM 19.7% | [6]; at 100.0 µM 3% | [7]; at 1.2 µM -2% | [7]; at 3.7 µM -1% | [7]; at 11.0 µM -2% | [7]; at 33.0 µM -1% | [7]; at 100.0 µM 1% | [8]; [17] 3% | [9]; at 1.2 µM -8% | [9]; at 3.7 µM -5% | [9]; at 11.0 µM 3% | [9]; at 33.0 µM -4% | [9]; at 100.0 µM -6% | [10]; [17] -2% | [10]; [18] 4% | [10]; at 50.0 µM 0.15% | [11]; at 1.2 µM -4% | [11]; at 3.7 µM -5% | [11]; [17] -11% | [11]; at 11.0 µM -5% | [11]; at 33.0 µM -7% | [11]; [18] -8% | [11]; at 50.0 µM 10.9% | [11]; at 100.0 µM -8% | [12]; at 1.2 µM -3% | [12]; at 3.7 µM 0% | [12]; at 11.0 µM 3% | [12]; at 33.0 µM 50% | [13]; at 1.2 µM -3% | [13]; at 3.7 µM -2% | [13]; at 11.0 µM 0% | [13]; at 33.0 µM 37% | [14]; at 1.2 µM 0% | [14]; at 3.7 µM 1% | [14]; at 11.0 µM 11% | [14]; at 33.0 µM 62% | [15]; [17] -9% | [15]; [18] 1% | [15]; at 50.0 µM 3.7% | [16]; at 1.2 µM 1% | [16]; at 3.7 µM -2% | [16]; at 11.0 µM 4% | [16]; at 33.0 µM 0% | [16]; at 100.0 µM 1%

COc1ccc2c3c1OC(C)C31CC(=O)CCC1CC2 (stereo unspecified)
inactive: [1]; at 1.2 µM -4% | [1]; at 3.7 µM -1% | [1]; at 11.0 µM 4% | [1]; at 33.0 µM 2% | [1]; at 100.0 µM 15% | [2]; at 1.2 µM -3% | [2]; at 3.7 µM -4% | [2]; at 11.0 µM -5% | [2]; at 33.0 µM -5% | [2]; at 100.0 µM -3% | [3]; at 1.2 µM -5% | [3]; at 3.7 µM 1% | [3]; at 11.0 µM 6% | [3]; at 33.0 µM -1% | [3]; at 100.0 µM 4% | [4]; at 1.2 µM -8% | [4]; at 3.7 µM -5% | [4]; at 11.0 µM -4% | [4]; at 33.0 µM -2% | [4]; at 100.0 µM -1% | [5]; at 1.2 µM -2% | [5]; at 3.7 µM 1% | [5]; [17] 13% | [5]; at 11.0 µM 3% | [5]; at 33.0 µM 4% | [5]; [18] 23% | [5]; at 50.0 µM 7.25% | [5]; at 100.0 µM 13% | [6]; at 1.2 µM -4% | [6]; at 3.7 µM -2%
